# In the supplement of paper PMC9135407:
# Several values for one entry are separate records, joined by “and”; a condition that tells them apart may be missing. Equal values may be shown once. The whole screen tested about 5,800 compounds, of which about 620 (11%) showed activity. The list comes from a sample in which actives are over-represented; it also holds similar structures and randomly drawn compounds. A number with no mark means an inactive call.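 The calls were made as follows: active = score above a cut-off or among the top three wells of a plate; in these data no inactive exceeds 0.85.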
# Test system: primary human hepatic stellate cells (donor 1)
# Experiment: scaled lipid accumulation score (0 = DMSO-like, 1 = nortriptyline-like); higher = stronger HSC inactivation (lipid re-accumulation), active = hit call of the paper
# Details: 48 h
# Description: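 Primary lipid accumulation screen in primary human hepatic stellate cell myofibroblasts (donor 1, passage 8) in 384-well plates. 100 nL of library compound was pin-transferred into 30 µL medium in duplicate, and cells were treated for 48 h. The 'Scaled' score combines distance from plate baseline, toxicity and reproducibility penalties, and is normalised to nortriptyline (positive) and DMSO (negative) controls on each plate. A hit is defined as scaled >0.85 or among the top 3 wells per plate.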
# [1] = library stock concentration: 80 uM
# [2] = library stock concentration: 400 uM
# [3] = library stock concentration: 2 mM
# [4] = library stock concentration: 10 mM
# [5] = library stock concentration: 3.33 mM
# [6] = library stock concentration: 1 mM
smiles,measurement,setting,value
CC(C)(C)c1cc(NC(=O)Nc2ccc(-c3cn4c(n3)sc3cc(OCCN5CCOCC5)ccc34)cc2)no1,scaled lipid accumulation score,[1],≤ 0
same,scaled lipid accumulation score,[2],≤ 0
same,scaled lipid accumulation score,[3],0.142
same,scaled lipid accumulation score,[4],0.292
O=C(Cc1ccc(-c2ccc(OCCN3CCOCC3)cc2)cn1)NCc1ccccc1,scaled lipid accumulation score,[1],0.076
same,scaled lipid accumulation score,[2],0.268
same,scaled lipid accumulation score,[3],0.077
same,scaled lipid accumulation score,[5],0.093
same,scaled lipid accumulation score,[4],0.076 and 0.499
CC(C)(C)c1cc(NC(=O)Nc2ccc(-c3cn4c(n3)sc3cc(OCCN5CCOCC5)ccc34)cc2)no1 [Quizartinib  (AC220) (10 mM)],scaled lipid accumulation score,[4],1.7 (active)
CC(C)(C)c1cc(NC(=O)Nc2ccc(-c3cn4c(n3)sc3cc(OCCN5CCOCC5)ccc34)cc2)no1 [Quizartinib (AC220)] [listing 1 of 2 here],scaled lipid accumulation score,[5],0.288
CC(C)(C)c1cc(NC(=O)Nc2ccc(-c3cn4c(n3)sc3cc(OCCN5CCOCC5)ccc34)cc2)no1 [Quizartinib  (AC220) (0.4 mM)],scaled lipid accumulation score,[2],≤ -0.005
Cc1ccc(-n2nc(C(C)(C)C)cc2NC(=O)Nc2ccc(OCCN3CCOCC3)c3ccccc23)cc1,scaled lipid accumulation score,[1],≤ -0.009
same,scaled lipid accumulation score,[2],≤ -0.009
same,scaled lipid accumulation score,[3],0.044
same,scaled lipid accumulation score,[4],≤ -0.009
CC(C)(C)c1cc(NC(=O)Nc2ccc(-c3cn4c(n3)sc3cc(OCCN5CCOCC5)ccc34)cc2)no1 [Quizartinib (AC220)] [listing 2 of 2 here],scaled lipid accumulation score,[4],1.15 (active)
Cc1ccc(-n2nc(C(C)(C)C)cc2NC(=O)Nc2ccc(OCCN3CCOCC3)c3ccccc23)cc1 [BIRB 796 (Doramapimod)],scaled lipid accumulation score,[5],0.017
same,scaled lipid accumulation score,[4],≤ 0
CC(C)(C)c1cc(NC(=O)Nc2ccc(-c3cn4c(n3)sc3cc(OCCN5CCOCC5)ccc34)cc2)no1 [Quizartinib  (AC220) (2 mM)],scaled lipid accumulation score,[3],1.02 (active)
"C=C1CCC(O)C/C1=C\C=C1\CCCC2(C)C1CCC2C(C)CCC(O)C(C)(C)O (centres undefined) [24,25-Dihydroxyvitamin D3]",scaled lipid accumulation score,[6],0.016
O=C(O)CCC/C=C\C[C@H]1C(=O)C[C@@H](O)[C@@H]1/C=C/[C@@H](O)COc1ccccc1 [16-phenoxy tetranor Prostaglandin E2],scaled lipid accumulation score,[6],≤ 0
CCCCCCCCCCCCCCCCCCCCCCCC(=O)NCCS(=O)(=O)O [N-Lignoceroyl Taurine],scaled lipid accumulation score,[6],0.009
CCCCCC(O)C=CC1C(O)CC(O)C1CC=CCCCC(=O)O (stereo not drawn) [8-epi-Prostaglandin F2a],scaled lipid accumulation score,[6],≤ -0.021
O=C(Cc1ccccc1)Nc1nc2ccc(Cl)cc2c2nc(-c3ccco3)nn12,scaled lipid accumulation score,[4],0.596
CC(C)NC[C@@H](C(=O)N1CCN(c2ncnc3c2[C@H](C)C[C@H]3O)CC1)c1ccc(Cl)cc1 [listing 1 of 2 here],scaled lipid accumulation score,[1],≤ -0.016
same,scaled lipid accumulation score,[2],≤ -0.016
same,scaled lipid accumulation score,[3],0.083
same,scaled lipid accumulation score,[5],0.174
same,scaled lipid accumulation score,[4],0.257
CC(C)NC[C@@H](C(=O)N1CCN(c2ncnc3c2[C@H](C)C[C@H]3O)CC1)c1ccc(Cl)cc1 [listing 2 of 2 here],scaled lipid accumulation score,[4],0.881 (active)
"CCCCCCCC/C=C\CCCCCCCC(=O)OCC(CO)OC(=O)CCCCCCC/C=C\CCCCCCCC (centres undefined) [1,2-Dioleoyl-glycerol (18:1)]",scaled lipid accumulation score,[6],0.004
COc1cc(N2CCC(C(N)=O)CC2)ccc1Nc1nc(N)c(Cl)c(Nc2ccccc2S(=O)(=O)C(C)C)n1,scaled lipid accumulation score,[1],≤ 0
same,scaled lipid accumulation score,[2],≤ 0
same,scaled lipid accumulation score,[3],0.025
same,scaled lipid accumulation score,[4],0.537
O=C(O)CCCCCCC1C(=O)NC(=O)N1CCC(O)C1CCCCC1 (centres undefined),scaled lipid accumulation score,[6],≤ 0
COc1cc(OC)c(C(=O)CCCCN2CCC3(CC2)NC(=O)NC3=O)cc1NS(=O)(=O)c1ccc(C(F)(F)F)cc1.Cl,scaled lipid accumulation score,[4],0.941 (active)
O=C(O)CN(CC(=O)O)Cc1cc2c(cc1O)Oc1cc(O)c(CN(CC(=O)O)CC(=O)O)cc1C21OC(=O)c2ccccc21 [Calcein],scaled lipid accumulation score,[4],0.169
COc1ccc2c(c1)c(CC(=O)Oc1ccc(-c3cc(=S)ss3)cc1)c(C)n2C(=O)c1ccc(Cl)cc1,scaled lipid accumulation score,[6],≤ 0
COC(=O)[C@H](Cc1ccccc1)NC(=O)/C=C/c1ccc(O)cc1,scaled lipid accumulation score,[6],0.011
C[C@H](NC(=O)CCc1nc2ccccc2c(=O)[nH]1)c1ccccc1,scaled lipid accumulation score,[5],≤ -0.009
same,scaled lipid accumulation score,[4],≤ 0
"CCCCCC#CCC#CCC#CCCCCCCC(=O)O [8,11,14-Eicosatriynoic Acid]",scaled lipid accumulation score,[6],≤ 0
CC(C)C[C@H](NC(=O)[C@@H](COC(C)(C)C)NC(=O)[C@H](Cc1ccc(O)cc1)NC(=O)[C@H](CO)NC(=O)[C@H](Cc1c[nH]c2ccccc12)NC(=O)[C@H](Cc1cnc[nH]1)NC(=O)[C@@H]1CCC(=O)N1)C(=O)N[C@@H](CCCNC(=N)N)C(=O)N1CCC[C@H]1C(=O)NNC(N)=O,scaled lipid accumulation score,library stock concentration: 9.6 mM,0.046
CC(C)C[C@H](NC(=O)[C@@H](COC(C)(C)C)NC(=O)[C@H](Cc1ccc(O)cc1)NC(=O)[C@H](CO)NC(=O)[C@H](Cc1c[nH]c2ccccc12)NC(=O)[C@H](Cc1cnc[nH]1)NC(=O)[C@@H]1CCC(=O)N1)C(=O)N[C@@H](CCCNC(=N)N)C(=O)N1CCC[C@H]1C(=O)NNC(N)=O [Goserelin acetate],scaled lipid accumulation score,library stock concentration: 1.6 mM,≤ -0.006
"CCCCCCCC(=O)OC[C@H](CO)OC(=O)CCCCCCC [1,2-Dioctanoyl-SN-glycerol]",scaled lipid accumulation score,[6],≤ -0.021
"CCCCCCCC(=O)OC[C@H](CO)OC(=O)CCCCCCC [1,2-Dioctanoyl-sn-glycerol]",scaled lipid accumulation score,[6],0.009
Br.Br.CN(C)CCCc1cc(C(=O)Nc2ccc(-c3ccncc3)cc2)ccc1O,scaled lipid accumulation score,[4],1.13 (active)
Cc1ccc(NC(=O)c2cccc(N(C)C)c2)cc1NC(=O)c1ccc(O)cc1,scaled lipid accumulation score,[4],≤ -0.004
COc1ccc(NC(=O)c2ccc(-c3ccc(-c4noc(C)n4)cc3C)cc2)cc1OCCN(C)C,scaled lipid accumulation score,[4],0.491
CC(C)CCCC(C)N (centres undefined) [Octodrine],scaled lipid accumulation score,library stock concentration: 15.5 mM,0.024
CCC(CC)CC1(C(=O)Nc2ccccc2SC(=O)C(C)C)CCCCC1,scaled lipid accumulation score,[5],≤ 0
same,scaled lipid accumulation score,[4],≤ 0
